From PubChem BioAssay
Potency and affinity values are given separately. Active and inactive are the calls of the source. Unless noted, no cut-off is given here; in the data, nearly all actives have IC50 up to about 0.98 µM.

The molecules below were run against Calcium-dependent protein kinase 1 (Plasmodium falciparum (isolate 3D7)) (UniProt P62344) (assay: PfCDPK1 kinase inhibitors, biochemical, TCAMS library (AID 1159585;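 note: inhibitors leave more ATP so luminescence rises with inhibition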)). Details: recombinant PfCDPK1, Kinase-Glo ATP depletion luminescence.
Sequence of Calcium-dependent protein kinase 1 (Plasmodium falciparum (isolate 3D7)) (P62344 whole entry, looked up): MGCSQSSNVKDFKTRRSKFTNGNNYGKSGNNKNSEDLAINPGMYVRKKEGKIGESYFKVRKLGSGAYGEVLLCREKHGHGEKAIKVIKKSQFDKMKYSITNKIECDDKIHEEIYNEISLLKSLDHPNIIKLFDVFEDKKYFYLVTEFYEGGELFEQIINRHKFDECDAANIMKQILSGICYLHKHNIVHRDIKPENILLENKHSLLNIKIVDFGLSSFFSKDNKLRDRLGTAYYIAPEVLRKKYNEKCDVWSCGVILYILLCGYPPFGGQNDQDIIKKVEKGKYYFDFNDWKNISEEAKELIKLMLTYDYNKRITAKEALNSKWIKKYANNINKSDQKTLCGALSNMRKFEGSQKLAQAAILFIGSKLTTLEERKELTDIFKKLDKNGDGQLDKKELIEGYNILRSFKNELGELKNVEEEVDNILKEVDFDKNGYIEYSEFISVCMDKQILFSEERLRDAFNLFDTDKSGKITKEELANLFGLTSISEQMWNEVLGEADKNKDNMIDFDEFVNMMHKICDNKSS

outcome, inactive:
O=C(Nc1ccccc1)Nc1cccc(-c2nn3c(OCCN4CCCC4)cccc3c2-c2ccncc2)c1
N#Cc1ccc(C(=O)Nc2cc(-c3cccc(O)c3)cc3[nH]ncc23)cc1
O=C(NCCCCN1CCC(c2ccc3c(c2OCCCO)CCCC3)CC1)c1ccc(-c2ccc(C(F)(F)F)cc2)c(CO)c1
Cc1nc(Nc2ccc(F)cc2)nc(N2CCc3ccccc3[C@@H]2C)c1C
Cc1ccccc1Oc1ccc(Nc2ccnc(Nc3cccc(C(N)=O)c3)n2)cc1C(F)(F)F
Fc1ccccc1C=NNc1ccnc2cc(Cl)ccc12
O=c1c2cccnc2sn1-c1ccccc1
COc1ccc(CN2CCN(CC(=O)Nc3cc(Cl)ccc3-n3cncn3)CC2)cc1F
Clc1ccc(C=NNc2ccnc3cc(Cl)ccc23)cc1
O=C(CN1C(=O)CC1S(=O)(=O)Cc1ccco1)NCCCCCCc1ccc(F)cc1 (stereo not given)
NS(=O)(=O)c1cccc(N=Cc2c(O)[nH]c3ccc(S(=O)(=O)Cc4c(Cl)cccc4Cl)cc23)c1
Cn1cccc1C(=O)Nc1cccc(-c2nn3ccccc3c2-c2ccnc(Nc3ccc4c(c3)OCCO4)n2)c1
Cc1nc2ccccc2n1C1C[C@H]2CC[C@@H](C1)N2CCC1(c2ccccc2)CCN(C(=O)Nc2ccc(C(F)(F)F)cc2)CC1 (stereo not given in full)
c1ccc2sc(-c3csc(Nc4ccncc4)n3)nc2c1
CCN(CC)CCNC(=O)c1ccc(Nc2ncc([N+](=O)[O-])c(Nc3ccccc3OC)n2)cc1
CCN(CC)CCCC(C)Nc1nc(C=Cc2ccc(Br)cc2)nc2cc(Cl)ccc12 (stereo not given)
Cc1cccc(Cn2ccc3c(N)nc(N)nc32)c1
CC(=O)Nc1ccc(Nc2ncc([N+](=O)[O-])c(Nc3ccccc3C(N)=O)n2)cc1
O=C(Nc1ccc(OC2CCN(CC3CC3)CC2)c(Cl)c1)c1ccc2ncccc2c1
CCc1cc2c3c(N)nc(N)nc3ccc2n1C(C)(C)C
CC(Sc1n[nH]c(-c2ccccc2Br)n1)C(=O)Nc1ccc(F)cc1 (stereo not given)
CC(CC1CCCCC1)NCc1ccccc1OCCC(=O)N1CCCC1C(N)=O (stereo not given)
CCS(=O)(=O)c1ccc(OC)c(Nc2nccc(-c3c(-c4cccc(NC(=O)c5c(F)cccc5F)c4)nn4ncccc34)n2)c1
Clc1cccc(C=NNc2ccnc3cc(Cl)ccc23)c1
Cc1cc(OCCCN2CCCC2)ccc1NC(=O)COc1ccc(Cl)cc1C(=O)c1cc(C#N)cc(C(F)(F)F)c1
O=C(NNC(=O)c1ccc(CN2CCC(c3nc4ccccc4[nH]3)CC2)cc1)Nc1ccc(Oc2ccccc2)cc1
Cc1ccc(Cn2ccc3c4c(N)nc(N)nc4ccc32)cc1
S=C(Nc1ccc(Cl)cc1)Nc1ccc(Nc2ccccc2)cc1
COc1cc(Nc2nccc(-c3c(-c4cccc(NC(=O)c5c(F)cccc5F)c4)nn4ncccc34)n2)cc(OC)c1OC
O=C(O)c1ccc(-c2cnc3ccc(NC4CCC(O)CC4)nn23)cc1 (stereo not given)
Cc1ccc(-n2c(C)cc(C(=O)CN3C(=O)NC(Cc4ccccc4)C3=O)c2C)cc1 (stereo not given)
CCn1c(-c2nonc2N)nc2c(-c3cc4ccccc4s3)ncc(C(=O)N3CCC(N)C3)c21 (stereo not given)
Cc1ccccc1Cn1ccc2c3c(N)nc(N)nc3ccc21
C[C@H]1CN(Cc2ccc(-c3cccc(CNC(=O)c4cccc(C(=O)c5ccc(Cl)c(Cl)c5)c4)c3)s2)CCN1
COc1ccc(N=C(N)Nc2ccccc2)nc1Cc1ccccc1
Cc1[nH]nc2ccc(-c3cc(OC[C@@H](N)Cc4ccccc4)cnc3-c3cc4ccccc4s3)cc12
C=CC(C)C1OC(=O)c2cc(OC)cc(OC)c21 (stereo not given)
CCNC(=O)Nc1ccc(N(C)c2ccnc(Nc3ccc(CS(C)(=O)=O)cc3)n2)cc1
CCN(CC)CCNC(=O)c1ccc(N=Cc2c(O)[nH]c3ccc(S(=O)(=O)Cc4c(Cl)cccc4Cl)cc23)cc1

These molecules were tested against Plasmodium falciparum protein kinase 6 (PK6, PF3D7_1337100) (UniProt Q8IDW1) (assay: PfPK6 kinase inhibitors, biochemical, TCAMS library (AID 1159586; call rule not given here)). Details: recombinant PfPK6, Kinase-Glo ATP depletion luminescence.
Sequence of Plasmodium falciparum protein kinase 6 (PK6, PF3D7_1337100) (Q8IDW1 1-305): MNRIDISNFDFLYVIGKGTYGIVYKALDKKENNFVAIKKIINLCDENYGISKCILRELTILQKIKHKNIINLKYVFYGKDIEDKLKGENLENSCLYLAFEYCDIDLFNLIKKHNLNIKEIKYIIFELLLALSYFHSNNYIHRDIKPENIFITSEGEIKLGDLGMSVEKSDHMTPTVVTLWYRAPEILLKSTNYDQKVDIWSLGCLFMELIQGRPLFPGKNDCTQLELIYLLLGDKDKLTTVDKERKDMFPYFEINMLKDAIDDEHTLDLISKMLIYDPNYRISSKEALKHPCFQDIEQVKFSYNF

outcome, inactive:
O=C(Nc1ccccc1)Nc1cccc(-c2nn3c(OCCN4CCCC4)cccc3c2-c2ccncc2)c1
N#Cc1ccc(C(=O)Nc2cc(-c3cccc(O)c3)cc3[nH]ncc23)cc1
O=C(NCCCCN1CCC(c2ccc3c(c2OCCCO)CCCC3)CC1)c1ccc(-c2ccc(C(F)(F)F)cc2)c(CO)c1
Cc1nc(Nc2ccc(F)cc2)nc(N2CCc3ccccc3[C@@H]2C)c1C
Cc1ccccc1Oc1ccc(Nc2ccnc(Nc3cccc(C(N)=O)c3)n2)cc1C(F)(F)F
Fc1ccccc1C=NNc1ccnc2cc(Cl)ccc12
O=c1c2cccnc2sn1-c1ccccc1
COc1ccc(CN2CCN(CC(=O)Nc3cc(Cl)ccc3-n3cncn3)CC2)cc1F
Clc1ccc(C=NNc2ccnc3cc(Cl)ccc23)cc1
O=C(CN1C(=O)CC1S(=O)(=O)Cc1ccco1)NCCCCCCc1ccc(F)cc1 (stereo not given)
NS(=O)(=O)c1cccc(N=Cc2c(O)[nH]c3ccc(S(=O)(=O)Cc4c(Cl)cccc4Cl)cc23)c1
Cn1cccc1C(=O)Nc1cccc(-c2nn3ccccc3c2-c2ccnc(Nc3ccc4c(c3)OCCO4)n2)c1
Cc1nc2ccccc2n1C1C[C@H]2CC[C@@H](C1)N2CCC1(c2ccccc2)CCN(C(=O)Nc2ccc(C(F)(F)F)cc2)CC1 (stereo not given in full)
c1ccc2sc(-c3csc(Nc4ccncc4)n3)nc2c1
CCN(CC)CCCC(C)Nc1nc(C=Cc2ccc(Br)cc2)nc2cc(Cl)ccc12 (stereo not given)
Cc1cccc(Cn2ccc3c(N)nc(N)nc32)c1
O=C(Nc1ccc(OC2CCN(CC3CC3)CC2)c(Cl)c1)c1ccc2ncccc2c1
CCc1cc2c3c(N)nc(N)nc3ccc2n1C(C)(C)C
CC(Sc1n[nH]c(-c2ccccc2Br)n1)C(=O)Nc1ccc(F)cc1 (stereo not given)
CC(CC1CCCCC1)NCc1ccccc1OCCC(=O)N1CCCC1C(N)=O (stereo not given)
CCS(=O)(=O)c1ccc(OC)c(Nc2nccc(-c3c(-c4cccc(NC(=O)c5c(F)cccc5F)c4)nn4ncccc34)n2)c1
Clc1cccc(C=NNc2ccnc3cc(Cl)ccc23)c1
Cc1cc(OCCCN2CCCC2)ccc1NC(=O)COc1ccc(Cl)cc1C(=O)c1cc(C#N)cc(C(F)(F)F)c1
O=C(NNC(=O)c1ccc(CN2CCC(c3nc4ccccc4[nH]3)CC2)cc1)Nc1ccc(Oc2ccccc2)cc1
Cc1ccc(Cn2ccc3c4c(N)nc(N)nc4ccc32)cc1
S=C(Nc1ccc(Cl)cc1)Nc1ccc(Nc2ccccc2)cc1
COc1cc(Nc2nccc(-c3c(-c4cccc(NC(=O)c5c(F)cccc5F)c4)nn4ncccc34)n2)cc(OC)c1OC
O=C(O)c1ccc(-c2cnc3ccc(NC4CCC(O)CC4)nn23)cc1 (stereo not given)
Cc1ccc(-n2c(C)cc(C(=O)CN3C(=O)NC(Cc4ccccc4)C3=O)c2C)cc1 (stereo not given)
CCn1c(-c2nonc2N)nc2c(-c3cc4ccccc4s3)ncc(C(=O)N3CCC(N)C3)c21 (stereo not given)
Cc1ccccc1Cn1ccc2c3c(N)nc(N)nc3ccc21
C[C@H]1CN(Cc2ccc(-c3cccc(CNC(=O)c4cccc(C(=O)c5ccc(Cl)c(Cl)c5)c4)c3)s2)CCN1
COc1ccc(N=C(N)Nc2ccccc2)nc1Cc1ccccc1
Cc1[nH]nc2ccc(-c3cc(OC[C@@H](N)Cc4ccccc4)cnc3-c3cc4ccccc4s3)cc12
C=CC(C)C1OC(=O)c2cc(OC)cc(OC)c21 (stereo not given)
CCN(CC)CCNC(=O)c1ccc(N=Cc2c(O)[nH]c3ccc(S(=O)(=O)Cc4c(Cl)cccc4Cl)cc23)cc1
